Sampled rows, rich in hits. Any-hit rate of the full collection: about 11%.
Luciferase inh: blocks purified firefly luciferase enzyme activity; hit rate 2.5% among 76,000; purified P. pyralis luciferase, luminescence, biochemical; Potency, µM (series often up to 115 µM), actives largely listed as inhibitors; AID 1347043; P08659; note: nearly all actives have a fitted effect of over 65% in size
Target sequence (P08659 whole entry, looked up): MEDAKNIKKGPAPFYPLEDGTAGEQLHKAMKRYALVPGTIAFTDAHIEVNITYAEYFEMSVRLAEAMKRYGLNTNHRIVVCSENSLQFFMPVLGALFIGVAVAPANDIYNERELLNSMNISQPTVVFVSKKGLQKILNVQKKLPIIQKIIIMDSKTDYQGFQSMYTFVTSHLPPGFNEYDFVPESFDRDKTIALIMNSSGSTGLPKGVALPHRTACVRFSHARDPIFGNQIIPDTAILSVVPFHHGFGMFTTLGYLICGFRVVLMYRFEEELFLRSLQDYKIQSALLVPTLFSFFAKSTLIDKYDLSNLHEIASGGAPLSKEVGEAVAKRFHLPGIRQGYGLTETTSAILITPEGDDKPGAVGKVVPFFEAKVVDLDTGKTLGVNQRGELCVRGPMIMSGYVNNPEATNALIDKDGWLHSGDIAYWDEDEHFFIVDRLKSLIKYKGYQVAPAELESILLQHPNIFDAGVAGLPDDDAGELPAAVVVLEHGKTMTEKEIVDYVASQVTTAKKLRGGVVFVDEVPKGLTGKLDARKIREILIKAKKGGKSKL
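Luminescence read by CCD imager after adding enzyme (10nM final) to wells holding compound, titrated in qHTS. Substrates 10uM each D-luciferin and ATP; buffer 50mM Tris acetate pH 7.5, 10mM Mg acetate, Tween-20, BSA.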
NPR1 antag: antagonists of human natriuretic peptide receptor Npr1. HEK293 hNpr1 GloSensor cGMP, ANP-stimulated luminescence. hit rate 1.6% among 76,000. Potency, µM (top dose mostly 46.3 µM), for inactives: at the highest dose activity change, negative = inhibition, most hits filed as inhibitors. P16066. AID 1347048; calls by dose curve; note: nearly all actives have a fitted effect of over 60% in size
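Compound pre-incubated 30 min at room temperature on GloSensor-loaded HEK293 cells stably carrying hNpr1 and the pGS-40F cGMP biosensor. Stimulation uses hNppA at 0.1 nM final; luminescence is taken at baseline and 20 min post-agonist.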
HEK cytotox: cytotoxic compounds in HEK 293 cells; HEK 293 viability, ATP luminescence (CellTiter-Glo), 48-72 h; Potency, µM (top dose mostly 115 µM), inactives show at the highest dose activity change, negative = cytotoxicity, actives largely listed as inhibitors; hit rate 6.6% among 94,000; AID 1345083; note: nearly all actives have a fitted effect of over 60% in size
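CellTiter-Glo luminescence (cellular ATP) was read after 48 or 72 hr of compound exposure at 37 degree Celsius. Cells were HEK 293 plated at 250 cells/well.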
NIH3T3 tox: NIH 3T3 cell cytotoxicity; NIH 3T3 viability, CellTiter-Glo ATP luminescence, 48-72 h; Potency, µM (top dose mostly 96.7 µM), for the others: at the top dose activity change, negative = cytotoxicity, actives largely listed as inhibitors; hit rate 4.3% among 94,000; note: nearly all actives have a fitted effect of over 55% in size
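Luminescent ATP readout (CellTiter-Glo, 10 min RT) after 48 or 72 hr compound exposure of NIH 3T3 cells seeded at 400 cells/well in 1536-well format; quantitative HTS.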
An asterisk follows results filed as active; i = inactive; u = inconclusive; x = no result given; ! = a repeat was not active; [ ] = remark or other dose. Unless noted, calls come from the whole dose curve; as a rule, active = well fitted curve in the direction sought with a large enough effect; inconclusive = small, poorly fitted or top-dose-only effect, or another doubt; inactive = no such curve, though single readings can be large; an effect the other way counts as inactive or inconclusive. % is set by controls: 0 for no effect and ±100 for the full control effect; potency is the fitted concentration of half-maximal effect.

SMILES | Luciferase inh | NPR1 antag | HEK cytotox | NIH3T3 tox
CC(C)CCN1CC[C@H](c2nc3ccccc3[nH]2)C1 | 35µM* | -4%[70.6 µM] | u | -29%[230 µM]
CC1=C[C@@H](CN2CCN(c3cnccn3)CC2)[C@H](C(C)C)C[C@H]1Cc1nnc(-c2cccnc2)o1 | i | u | 35µM* | u
COc1ccccc1Cn1c(-c2ccccc2)nc(C)c(CCO)c1=O | i | -1% | u | u
COc1cccc(N2CC(C(=O)N3CCC(C(=O)NCCc4ccc(F)cc4)C3)NC2=O)c1 (centres undefined) | i | -10% | 0% | -12%
CNC(=O)c1cc(C2CC2)nc2onc(C3CCN(C(=O)C4CC4)CC3)c12 | x | x | u | -21%
O=C(Cc1c[nH]c2ncc(-c3cccnc3)cc12)NCCc1ccccn1 | i | -1%[70.6 µM] | -4%[172 µM] | 100µM*
COc1ccccc1-c1cn2c(n1)CO[C@@H](CNC(=O)c1ccc(F)cc1)C2 | i | 2%[70.6 µM] | u | u
CC(=O)NCc1nnc2n1C(C(=O)NCC(F)(F)F)CC2 (centres undefined) | x | x | -30%[172 µM] | -12%[138 µM]
CC(C)C[C@@H]1N[C@H](C(=O)NCC2CC2)Cc2cn(Cc3cccnc3)c3cccc1c23 | i | -28%[70.6 µM] | u | u
COc1ccc(-c2cc3c(cn2)CN(CCc2ccccc2)CCN3)cc1OC | 71µM* | -19%[70.6 µM] | 63µM* | 40µM*
COc1ccc(C(=O)NC2CCN(c3cc(-c4ccccc4)[nH]n3)CC2)c(OC)c1 | i | -5% | 79µM* | u
COC1CN(c2ccc(C)cc2)C12CCN(C(=O)COc1ccc(F)cc1)CC2 (centres undefined) | i | -3% | u | u
Cc1oc(C(O)c2ccccc2)nc1C(=O)Nc1ccc(C(=O)Nc2ccccc2)cc1 (centres undefined) | u | u | 32µM* | 45µM*
O=C(NCCCc1ccccc1)C1CCN(C(=O)c2ncn3c2COC(c2ccccc2)C3)CC1 (centres undefined) | 16µM* | -15% | -8% | i
O=C(CCC1CCN(c2cc(NC3CC3)ncn2)CC1)Nc1ccccc1 | u | u | u | -24%
CN(C)c1cccc(-c2cc3c(cn2)CN(Cc2ccncc2)CCN3)c1 | u | -16%[70.6 µM] | u | u
Cc1ccc(-n2c(C3CCN(C(=O)c4ccco4)CC3)n[nH]c2=O)cc1 | i | 2% | 6% | 22µM*
O=C1[C@@H]2C[C@@H](CN2Cc2ccc(F)c(F)c2)Oc2ccccc2N1Cc1ccccn1 | i | -10%[70.6 µM] | u | u
Oc1ccccc1-c1cc(-c2cccnc2)c2cncn2c1 | i | -22%[70.6 µM] | 100µM* | u
CC[C@H]1CN(C(=O)N2CCOCC2)CC[C@H]1CC(=O)N1CCOCC1 | i | -1%[70.6 µM] | 3%[172 µM] | -7%[174 µM]
COCC(=O)N1CCN(c2ccc3nnc(C4CC4)n3n2)CC1 | x | x | -4%[172 µM] | -28%[138 µM]
CC1=C[C@@H](CNC(=O)COCC(=O)O)[C@H](C(C)C)C[C@H]1Cc1nc2c(C)cccc2[nH]1 | i | -5%[70.6 µM] | -22%[172 µM] | -11%[174 µM]
Cc1noc(C)c1[S+](=O)([O-])NC1CCN(Cc2cccc(-c3cccs3)c2)CC1 | x | x | 22µM*! | 40µM*!
Cc1oc(-c2cccc(Cl)c2)nc1CN1CCOCC1 | i | 4% | -8% | -3%
CC(C)(CC(=O)O)CC(=O)N1C[C@@H]2C[C@H](C1)c1ccc(-c3cc4ccccc4s3)c(=O)n1C2 | 22µM* | -2% | -10% | -15%
SMILES | Luciferase inh | NPR1 antag | HEK cytotox | NIH3T3 tox
O=C1Nc2ccccc2CN(Cc2ccc(C(F)(F)F)cc2)C12CCNCC2 | x | x | 28µM* | 22µM*
CC(=O)NC1(C)CCCN(Cc2cccc(-c3c(C)noc3C)c2)C1 (centres undefined) | i | 4%[70.6 µM] | -20%[172 µM] | u
CCc1nc(CC)n2ccn(Cc3ccc(OC)cc3)c(=O)c12 | i | 2% | u | u
O=C(NC1CCCN(c2cc(-c3ccc(F)cc3)[nH]n2)C1)c1cccc(F)c1 (centres undefined) | i | -9% | 32µM* | u
O=C(NCC1CCCCC1)c1ccc2oc(-c3ccccn3)nc2c1 | x | x | -3% | 1%
Clc1ccc(-c2noc([C@@H]3Cc4nc[nH]c4CN3CC3CCCCC3)n2)cc1 | i | -15%[70.6 µM] | 50µM* | 28µM*
COc1ccc(NC(=O)O[C@@H]2CO[C@H]3[C@@H]2OC[C@@H]3NS(=O)(=O)c2ccc(Cl)cc2)cc1 | u | -7% | -19% | u
COc1ccc(Nc2n[nH]c(C(O)c3cccc(C(F)(F)F)c3)n2)cn1 (centres undefined) | i | -22%[70.6 µM] | u | u
CCOc1ccc(-c2cc3c(=O)n(CCNC(=O)c4ccoc4)ccn3n2)cc1 | 20µM* | -5% | 45µM* | -25%
O=C(C1CCCN1[S+](=O)([O-])c1cccs1)N1CCC(c2nc3ccncc3[nH]2)CC1 (centres undefined) | x | x | 2% | 0%
Cc1ccc(-c2cc3c(nc2-c2ccccc2)nc(C(=O)NCCN(C)C)n3C)cc1 | i | 3%[70.6 µM] | 40µM* | 11µM*
C[S+](=O)([O-])Nc1cccc(-c2nc(N3CCOCC3)cc3c2CN(CC2CC2)C3=O)c1 | i | -2% | -22% | u
c1ccc(CCc2noc(-c3ccc(NCCN4CCCC4)nc3)n2)cc1 | u | -25% | u | u
Cn1cccc1CN1CCC(Oc2ccccc2-c2nc(-c3ccncc3)no2)C1 (centres undefined) | x | x | u | 40µM*
CN(Cc1cccc2cnccc12)C(=O)COc1ccc(Cl)cc1Cl | i | u | 45µM* | u
Cc1n[nH]c(C)c1CNC(=O)C1CCN(C(=O)c2ncn3c2COC(c2ccc(F)cc2)C3)CC1 (centres undefined) | 25µM* | 3% | -5% | -1%
O=C(C1CCCN1c1nccc(Nc2ccccc2F)n1)N1CCC(Cc2ccccc2)CC1 (centres undefined) | x | x | 28µM* | 40µM*
Cc1ccc(Nc2ccnc(N3CCC(C(=O)NCc4ccc5c(c4)OCO5)CC3)n2)cc1 | x | x | u | 18µM*
COc1ccc(C(=O)N(CC2CC2)CC2CN(C(=O)Nc3ccccc3)CCO2)cc1OC (centres undefined) | i | 1% | 28µM* | u
CCN1CCN(C(=O)C2CCCN2C(=O)c2cccc(-c3cccc(OC)c3)c2)CC1 (centres undefined) | x | x | -21% | -14%
COc1ccc(Cn2c(=O)[nH]c3cccnc32)cc1 | i | 1%[70.6 µM] | -19%[172 µM] | -13%[138 µM]
CCc1cccc2c(C(CC(=O)N3CCCC3)c3ccc(Cl)c(Cl)c3)c[nH]c12 (centres undefined) | i | 5% | 40µM* | u
O=C(CNC(=O)c1ccc(-c2cnc3ccccc3c2)cc1)NCc1ccc(F)cc1 | x | x | u | -49%

Source: PubChem (National Center for Advancing Translational Sciences (NCATS))
